Test results as given in publication PMC4336329 (PLoS ONE, 2015).
Among all 310,000 compounds or so, about 14,000 (4.5%) showed an effect of 50% or more. Effects have a minus sign here. The full list was thinned out, with strong results kept by preference.

These compounds were tested against human ether-à-go-go-related gene (hERG) potassium channel (human, UniProt Q12809) (assay: primary screen, population patch clamp on CHO cells stably expressing hERG; higher = less effect of the substance).
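Further: peak tail current of the secondary pulse compared with the same well before compound.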

human ether-à-go-go-related gene (hERG) potassium channel, sequence (Q12809 whole entry, looked up): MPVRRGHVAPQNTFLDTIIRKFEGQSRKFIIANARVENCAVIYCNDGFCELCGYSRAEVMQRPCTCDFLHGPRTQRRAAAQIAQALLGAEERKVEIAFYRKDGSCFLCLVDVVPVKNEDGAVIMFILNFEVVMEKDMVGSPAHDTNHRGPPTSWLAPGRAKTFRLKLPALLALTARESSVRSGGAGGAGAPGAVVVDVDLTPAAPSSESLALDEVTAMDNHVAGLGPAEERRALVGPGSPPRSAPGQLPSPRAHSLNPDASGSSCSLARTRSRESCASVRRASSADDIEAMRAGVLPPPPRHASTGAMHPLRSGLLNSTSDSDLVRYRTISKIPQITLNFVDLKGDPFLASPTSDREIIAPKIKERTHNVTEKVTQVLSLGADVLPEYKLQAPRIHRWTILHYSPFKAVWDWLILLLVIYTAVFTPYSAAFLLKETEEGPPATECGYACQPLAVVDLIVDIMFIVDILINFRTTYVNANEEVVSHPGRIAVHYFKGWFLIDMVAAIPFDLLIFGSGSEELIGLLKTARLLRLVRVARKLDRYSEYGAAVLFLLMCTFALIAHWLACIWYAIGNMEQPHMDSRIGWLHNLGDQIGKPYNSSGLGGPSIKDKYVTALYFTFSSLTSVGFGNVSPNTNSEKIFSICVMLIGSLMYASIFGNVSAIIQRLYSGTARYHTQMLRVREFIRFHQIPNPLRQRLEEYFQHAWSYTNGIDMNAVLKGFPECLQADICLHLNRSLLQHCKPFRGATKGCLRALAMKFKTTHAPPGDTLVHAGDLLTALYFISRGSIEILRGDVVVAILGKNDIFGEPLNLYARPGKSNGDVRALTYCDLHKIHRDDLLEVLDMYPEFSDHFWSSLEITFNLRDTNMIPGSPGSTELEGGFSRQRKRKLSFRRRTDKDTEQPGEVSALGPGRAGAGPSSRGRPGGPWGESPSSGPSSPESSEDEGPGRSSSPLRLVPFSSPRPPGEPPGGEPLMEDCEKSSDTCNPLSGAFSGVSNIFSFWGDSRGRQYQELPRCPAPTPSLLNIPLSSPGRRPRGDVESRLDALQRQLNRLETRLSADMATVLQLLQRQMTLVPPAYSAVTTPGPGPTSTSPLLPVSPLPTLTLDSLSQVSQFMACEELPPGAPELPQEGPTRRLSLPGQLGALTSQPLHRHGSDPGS

Row | Structure (SMILES) | hERG current change (%, negative = inhibition) at 10uM [%]
1 | CCc1ccc(OCC(=O)O/N=C(\N)c2ccncc2)c(Br)c1 | 10.2
2 | CC(C)C1N=C2c3ccccc3N=C(SCC#N)N2C1=O (stereo not shown) | 5.14
3 | CC(C)CC(NC(N)=O)C(=O)NCCc1ccc(Cl)cc1Cl (stereo not shown) | 3.07
4 | CC(Oc1cccc(Cl)c1)C(=O)Nc1cc(S(=O)(=O)N2CCOCC2)ccc1N1CCCC1 (stereo not shown) | -24.8
5 | c1ccc2c(N3CCCC3)nc(-c3ccncc3)nc2c1 | -56.9
6 | CCOc1cccc(C(=O)Nc2ccccc2N2CCN(C(=O)C(C)C)CC2)c1 | -70
7 | COc1cc(NC(=O)c2c3c(nc4ccccc24)CCC3)cc(OC)c1 | 11.3
8 | CC(C)(C)c1ccc(-c2cc(C(=O)NNC(=O)Nc3ccccc3)c3ccccc3n2)cc1 | 13.6
9 | NC(=O)c1ccc(NCC2CCCO2)c([N+](=O)[O-])c1 (stereo not shown) | 12.7
10 | CCCCOC(=O)NC1(C)CCS(=O)(=O)C1 (stereo not shown) | 27.1
11 | COC(=O)c1ccc(/C=C/c2c(-c3ccc(OC)cc3)oc3ccccc23)cc1 | 7.39
12 | Fc1ccc(CNCCc2ccccc2F)cc1 | -2.59
13 | Cc1cc(C)c2sc(N(CCCN(C)C)C(=O)COc3ccc(Cl)cc3)nc2c1.Cl | -1.13
14 | COCCCn1c(SCC(=O)NC2CCCCC2)nc2ccccc2c1=O | -16.9
15 | COc1ccc(C(=O)NNC(=O)COc2ccc(Cl)cc2C)cc1S(=O)(=O)N1CCOCC1 | -77.1
16 | O=C(N/N=C\c1cc([N+](=O)[O-])ccc1N1CCCC1)c1ccccn1 | -3.3
17 | Nc1nc(NCc2ccccc2)n(-c2ccccc2)n1 | 14.9
18 | COc1ccc(S(=O)(=O)N2CCN(Cc3cccc([N+](=O)[O-])c3)CC2)cc1 | -87.4
19 | COC(=O)C1=C(c2cccc(C#N)c2)C[C@@H]2CC[C@H]1N2C(=O)N1CCC(C)CC1 | -17.1
20 | CCc1ccc(NC(=O)CNC(=O)[C@@H]2Cc3ccccc3CN2)cc1 | -19.9

Row | Structure (SMILES) | hERG current change (%, negative = inhibition) at 10uM [%]
21 | Cc1ccc(S(=O)(=O)NCC(c2ccccc2)N2CCN(CCC#N)CC2)cc1 (stereo not shown) | -21.5
22 | Cc1cc(C)n2nc(C(=O)N3CCN(c4ccc([N+](=O)[O-])cc4)CC3)nc2n1 | -71.4
23 | Cc1occc1C(=O)N1CCCC(N2CCN(c3cccc(C(F)(F)F)c3)CC2)C1 (stereo not shown) | -38.9
24 | CCCCCCCNC(=O)c1cc(-c2ccncc2)nc2ccccc12 | 7.84
25 | CCc1ccc(-c2cc(C)no2)cc1S(=O)(=O)NCc1ccccc1OC | -15.8
26 | Fc1ccccc1CSc1nnc2ccc(-c3ccncc3)nn12 | -43.1
27 | C=CCNC(=O)CN1CCC(O)(c2ccc(F)cc2)CC1 | -5.8
28 | OCC1(Cc2ccccc2)CCN(Cc2cnc(-c3ccc(Cl)cc3)nc2)CC1 | -47.1
29 | O=C(Cc1n[nH]c(=O)c2ccccc12)Nc1cccc(S(=O)(=O)N2CCCCCC2)c1 | -57.8
30 | CC1CCN(CCOc2cc(Cl)ccc2Cl)CC1 | -33.8
31 | COCCn1c(SCC(=O)N2CCCc3ccccc32)nc2ccccc2c1=O | -72.6
32 | Cc1c(C)[n+](=O)c(-c2ccc(Br)cc2)c(C)n1[O-] | 13.1
33 | OC(CNC1CCCCC1)c1ccccc1 (stereo not shown) | 12.1
34 | COC(=O)/C=c1\sc2ncnn2c1=O | 3.63
35 | O=C(NC1CCCC1)C1CCCN(S(=O)(=O)c2cnc[nH]2)C1 (stereo not shown) | 15.3
36 | COc1ccc(N2CCN(C(=O)COC(=O)Cc3cccc(OC)c3)CC2)cc1 | -20
37 | O=C1CC2(CCCCC2)Oc2ccc(OCC(=O)N3CCOCC3)cc21 | 3.3
38 | COc1ccc(/C=N/Nc2nnc(Cc3ccc(OC)c(OC)c3)c(=O)[nH]2)cc1OC | 18.9
39 | Cc1cc(C)c(C#N)c(Nc2ccc3c(c2)OCCO3)n1 | 5.17
40 | O=C(c1cc2sccc2n1Cc1ccccc1)N1CCCc2ccccc21 | 1.8

Row | Structure (SMILES) | hERG current change (%, negative = inhibition) at 10uM [%]
41 | c1ccc(N2CCN(Cc3nc4ccccc4[nH]3)CC2)nc1 | 9.64
42 | O=C(NC1CCCC1)c1cc2nc(-c3ccccc3)cc(-c3ccccc3)n2n1 | -23.3
43 | O=C(N/C(=C\c1ccc([N+](=O)[O-])cc1)C(=O)N1CCCCC1)c1ccccc1 | -76.9
44 | c1ccc(CSc2nnc3ccc(-c4ccncc4)nn23)cc1 | -58.3
45 | CCOC(=O)c1c(-c2ccccc2)c2cc(OC)ccc2n1CCCN(C)C.Cl | -72.4
46 | Cn1c(SCC(=O)Nc2ncc(C(F)(F)F)cc2Cl)nnc1-c1ccc(Cl)cc1 | -30.8
47 | CC(NS(=O)(=O)c1ccccc1)C(c1cccs1)N1CCN(C)CC1 (stereo not shown) | 5.5
48 | CC(Sc1nnc2ccccn12)C(=O)Nc1ccc(Cl)cn1 (stereo not shown) | -1.5
49 | CN1CCN(CCOc2ccc(Cl)c(Cl)c2)CC1.O=C(O)C(=O)O | -22.3
50 | C=CCOC(Cn1ccnc1)c1ccc(Cl)cc1Cl (stereo not shown) | -29.6
51 | CC[n+]1c(S(=O)(=O)[O-])ccc2ccc(C)cc21 | 6.26
52 | O=C(Nc1ccc2c(c1)CCC2)C1CCN(c2c3c(nc4ncnn24)CCC3)CC1 | -73.1
53 | COc1ccc2cc(-c3ccccc3)c(=O)oc2c1 | 18
54 | O=C(Nc1ccc(N2CCN(C(=O)c3cccs3)CC2)cc1)c1ccc(Br)o1 | -75.8
55 | Cn1c(=O)c2c(ncn2CC(=O)N2CCN(c3ccc(F)cc3)CC2)n(C)c1=O | -23.4
56 | CCn1cc(C(=O)NCC(C)C)c(=O)c2cc(F)c(N3CCN(C(=O)c4ccco4)CC3)cc21 | -59.9
57 | CCCCN(C)CCCNC(=O)CN1N=C(c2ccc(Cl)cc2)CCC1=O | -56.7
58 | CCN(C(=O)CSc1nc2cc(Cl)ccc2c(=O)n1CC(C)C)C1CCS(=O)(=O)C1 (stereo not shown) | 2.51
